Assay results: PubChem BioAssay AID2517 (National Center for Advancing Translational Sciences (NCATS), 2010)
Values joined by “and” are separate entries in the source; they are usually repeats but may differ in a detail not shown here. Equal values may be shown once. The campaign covered roughly 350,000 compounds. About 1,200 (0.34%) were called active. A call without a number means that no potency is given here. Not shown: some 3% with an inconclusive outcome. Calls come from the whole dose curve; as a rule, active = well fitted inhibition curve with a large enough effect; inconclusive = small, poorly fitted or top-dose-only effect; inactive = no such curve, though single readings can be large or run the other way. The sample as a whole holds a higher share of actives than the screen did.

biological target: DNA repair nuclease/redox regulator APEX1 (Homo sapiens) (UniProt P27695); experiment: qHTS Assay for Inhibitors of the Human Apurinic/apyrimidinic Endonuclease 1 (APE1); details: recombinant APE1, TAMRA/BHQ-2 abasic DNA cleavage fluorescence; activity change, negative = inhibition: at 65.8 µM (top of the series); note: nearly all actives have a fitted effect of over 55% in size
Outline: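 Endonuclease cleavage of a quenched abasic-site DNA duplex (50 nM) by APE1 (0.75 nM) was tracked by TAMRA dequenching. Compounds were preincubated with enzyme 15 min at room temperature; data normalized to buffer-only and DMSO wells plus NSC13755 control.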
Potency is the fitted concentration of half-maximal effect.

Sequence of DNA repair nuclease/redox regulator APEX1 (Homo sapiens) (P27695 whole entry, looked up): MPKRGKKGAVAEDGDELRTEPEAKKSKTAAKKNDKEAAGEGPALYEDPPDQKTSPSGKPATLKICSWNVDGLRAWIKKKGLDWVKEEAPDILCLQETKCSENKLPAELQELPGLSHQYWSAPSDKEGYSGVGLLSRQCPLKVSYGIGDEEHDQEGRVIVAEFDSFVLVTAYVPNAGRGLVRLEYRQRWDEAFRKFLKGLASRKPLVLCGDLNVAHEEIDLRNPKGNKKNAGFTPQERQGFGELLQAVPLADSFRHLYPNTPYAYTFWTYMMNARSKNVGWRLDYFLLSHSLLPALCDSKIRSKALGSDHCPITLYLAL

| Structure (SMILES) | Potency | activity change, negative = inhibition |
| --- | --- | --- |
| C=C/C1=C/Cc2ccccc2[C@H](C[N+](=O)[O-])C(C(=O)OC)(C(=O)OC)C1 | inactive | – |
| O=C1C(c2[nH]c3ccccc3c2O)=Nc2ccccc21 | 7.94 µM (active) and 3.98 µM (active) | – |
| COC(=O)C1(C)C=CC2(CCCCC2)N1C(C)=O (configuration not stated) | inactive | – |
| O=C(CN1C(=O)c2cccc3cccc(c23)C1=O)N1CCCCC1 | inactive | – |
| CC(C)(C)OC(=O)C[C@@H]1C/C=C\C[C@@H](CC(=O)NCCO)C(=O)N[C@H](Cc2c[nH]c3ccccc23)COC1=O | 15 µM (active) | – |
| O=C(c1ccncc1)N1CCC2(CCCN(C(c3ccccc3)c3ccccc3)C2)CC1 | inactive | – |
| COC(=O)CC1c2ccccc2C(Cc2ccc(OC)cc2)=C(C)N1C(=O)OC (configuration not stated) | – | -8.37% [at 12.4 µM] (inactive) |
| COc1ccc(CCCOC(Cn2ccnc2)c2ccc(OC)cc2)cc1 (configuration not stated) | inactive | – |
| O=C(CN1CCN(S(=O)(=O)/C=C/c2ccccc2)CC1)NC(=O)NCc1ccco1 | 22.4 µM (active) | – |
| O=C(CSc1nnc(-c2cccc([S+](=O)([O-])N3CCCC3)c2)n1-c1ccccc1)Nc1cccc(C(F)(F)F)c1 | inactive | – |
| COc1ccc(/C=C/NC(=O)c2ccc(OC)cc2)cc1 | – | 3.93% [at 12.4 µM] (inactive) |
| CN1CCN2c3ccccc3Cc3ccccc3[C@@H]2C1 | inactive | – |
| COc1ccc2c3c1OC1CC(O)C=C[C@@]31CCN(C)C2 (some centres not stated) | inactive | – |
| CCNc1ccc(C(=O)OCC(=O)N2c3ccccc3NC(=O)C2(C)C)cc1[N+](=O)[O-] | inactive | – |
| C=CCOC(=O)COCCC(C)C | inactive | – |
| CCOC(=O)c1sc2nc(CSCC(=O)OCc3ccc(C(=O)OC)o3)[nH]c(=O)c2c1C | inactive | – |
| C[C@H]1CCC[C@@]2(C)CCCC[C@]12O | inactive | – |
| COC(=O)C1(C(C)=O)CC2=CC[C@H]3C(=O)N(c4ccccc4)C(=O)[C@H]3[C@@H]2Cc2ccccc2[C@@H]1C[N+](=O)[O-] (some centres not stated) | inactive | – |
| COc1cccc(Cn2c(=O)cnc3cncnc32)c1 | inactive | – |

| Structure (SMILES) | Potency | activity change, negative = inhibition |
| --- | --- | --- |
| Nc1ncnc2c1ncn2C1CC(O)C(CO)O1 (configuration not stated) | inactive | – |
| NC(=O)CCN1CCN(S(=O)(=O)/C=C/c2ccccc2)CC1 | inactive | – |
| Cc1ccc(CNc2ccc(N3CCN(C(=O)OC(C)(C)C)CC3)cc2)cc1 | inactive | – |
| OCCC(O)CO (configuration not stated) | inactive | – |
| C=CCNc1oc(-c2cccnc2)nc1C#N | inactive | – |
| OC(CCl)CCl | inactive | – |
| O=C(CCS(=O)(=O)c1ccc(Br)cc1)NCCc1ccc(Cl)cc1 | inactive | – |
| O=C(CCC1CCCN(C(=O)Cc2ccc(F)cc2)C1)N1CCN(c2ccccn2)CC1 (configuration not stated) | inactive | – |
| C=Cc1ccc(C(=O)N2CCCC(CCC(=O)N3CCN(c4ccccn4)CC3)C2)cc1 (configuration not stated) | 0.67 µM (active) | – |
| COc1ccc(OC)c(NC(=O)N[C@H](Cc2ccccc2)C(=O)NN)c1 | inactive | – |
| Cc1cc(C(=O)OCC(=O)N2c3ccccc3NC(=O)C2(C)C)c(C)n1-c1ccccc1 | inactive | – |
| O=C(c1cc(C(F)(F)F)cc(C(F)(F)F)c1)N1CCC2(CCCN(c3ccccn3)C2)CC1 | inactive | – |
| CCOc1ccc(OCC)c(NC(=O)CCS(=O)(=O)c2ccc(C)cc2)c1 | inactive | – |
| Cc1cc2nc3c(=O)[nH]c(=O)nc-3n(C[C@H](O)[C@H](O)[C@H](O)CO)c2cc1C | inactive | – |
| COc1ccccc1CNc1ccnc(-c2c(C)noc2C)n1 | inactive | – |
| CC(Oc1ccccc1)C(=O)N[C@@H]1C(=O)N2[C@@H]1SC(C)(C)[C@@H]2C(=O)O (some centres not stated) | inactive | – |
| Cc1csc(-c2coc3cc(O[C@@H]4O[C@H](CO)[C@@H](O)[C@@H](O)[C@H]4O)ccc3c2=O)n1 | inactive | – |
| O=C(Cl)c1ccc([N+](=O)[O-])cc1 | inactive | – |
| COc1ccc2c(c1)O[C@@H](c1ccc3c(c1)OCO3)[C@H](OC(=O)NCc1ccco1)C2=O | inactive | – |

| Structure (SMILES) | Potency | activity change, negative = inhibition |
| --- | --- | --- |
| O=C(CCC1CCCN(C(=O)c2ccc(F)c(F)c2)C1)N1CCN(c2ccccn2)CC1 (configuration not stated) | inactive | – |
| COc1c(O)cc2oc(-c3ccc(O)c(O)c3)cc(=O)c2c1O | 7.08 µM (active) | – |
| Cc1sc2nc(CSCC(=O)NC3CCCCC3)[nH]c(=O)c2c1C | inactive | – |
| OC[C@H]1O[C@@H](n2cnc3c(NC4CCCC4)ncnc32)[C@H](O)[C@H]1O | inactive | – |
| CCCCC/C=C/C=C/C=O | inactive | – |
| O=C1c2cccc3cccc(c23)C(=O)N1CCCCCc1n[nH]c(=S)o1 | inactive | – |
| C=CC(C1=CC(=O)C=CC1=O)c1ccc(O)cc1 (configuration not stated) | inactive | – |
| COC(=O)[C@@H]1C[C@@]2(O)[C@H](O)[C@H](O)[C@H](O)C[C@H]2N1CC1CCCCC1 | inactive | – |
| CC(C)(C)c1ccc(OC2C=CC(C#Cc3ccccc3)OC2CO)cc1 (configuration not stated) | – | 3.5% [at 12.4 µM] (inactive) |
| COc1ccccc1N1CCN(CC(=O)NC(=O)NCc2ccco2)CC1 | inactive | – |
| COC(=O)C1(C)C=CCN1C(=O)c1ccccc1 (configuration not stated) | inactive | – |
| COc1ccc(-c2nn(-c3ccccc3)cc2/C=C2/SC(=S)N(CCCC(=O)O)C2=O)c(C)c1 | 29.9 µM (active) | – |
| COc1cc([C@H](Cc2ccccc2)NC(C)=O)oc(=O)c1 | 28.2 µM (active) | – |
| CC(C)CO | inactive | – |
| CCOC(=O)C(Cc1ccccc1)NC(=O)CCC(=O)c1ccc(OC)cc1 (configuration not stated) | inactive | – |
| CCC(C)[C@@H](N)C(=O)O (some centres not stated) | inactive | – |
| C[C@H]1Cc2c(COc3ccccc3)nc3c(c2CO1)CN(C(=O)Nc1cccc(C#N)c1)CC3 | – | -2.12% [at 12.4 µM] (inactive) |
| N#Cc1ccc(CN2CCCC3(CCN(C(=O)c4ccco4)CC3)C2)cc1 | inactive | – |
| CC[C@H](C)[C@H](NC(=O)[C@H](Cc1ccc(O)cc1)NC(=O)[C@@H](NC(=O)[C@H](CCCN=C(N)N)NC(=O)[C@@H](N)CC(=O)O)C(C)C)C(=O)N[C@@H](Cc1cnc[nH]1)C(=O)N1CCC[C@H]1C(=O)N[C@@H](Cc1ccccc1)C(=O)O | inactive | – |
